This is part of a sample that, as a whole, favours compounds with a hit. Of some 83,000 tested, about 20% had one in any assay.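 Cell lines were cultured in 96-well plates, exposed to a single compound concentration, and assessed for percent growth 48 hours later.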 Unmarked numbers belong to inactive results. Activity calls are given as the source filed them.

The test system of the experiment is EKVX NSCLC. The experiment is described as follows: NCI-60 one-dose screen, 48 h (100 = growth as untreated, 0 = no growth, -100 = all killed). Conditions: 10 µM unless noted. As for the experimental part:
Growth inhibition of the EKVX human Non-Small Cell Lung tumor cell line is measured as a screen for anti-cancer activity. Cells are grown in 96 well plates and exposed to the test compound for 48 hours. Compounds are tested at a single concentration, which is 10^-5 M for most compounds. The reported endpoint is percent growth (GI% or GIPRCNT), where numbers from 0 - 100% represent growth inhibition, and numbers from -100% - 0 represent cell death. For example, a value of 40 represents 60% growth inhibition. A value of 0 means no net growth occurred over the course of the experiment. A value of -40 indicates 40% of cells at the beginning of the experiment died by the end of the experiment. A value of -100 means all cells are dead at the end of the experiment.
NCI-60 Human Tumor Cell Lines Screen was performed using the standard one-dose NCI protocol, which is described in more detail at https://dtp.cancer.gov/discovery_development/nci-60/default.htm.
Compounds with GIPRCNT values below 10 were considered active. Activity score was based on GIPRCNT using the following formula: […]
Score is 0 for GIPRCNT values of 100 or above, 50 for GIPRCNT values of 0, and 100 for GIPRCNT values of -100.
Take `CCOC(=O)/C(C#N)=C\c1c[nH]c2ccccc12`: the growth was 75.7%. For `Nc1ncnc(Nc2ccccc2)n1`, the growth was 122%. The value for `CCCNS(=O)(=O)c1ccc(Cl)cc1` was 91.6%; that for `Cc1ccc(NC(=O)c2ccccc2Cl)cc1` was 105%.

Take `C[n+]1c(/C=C\C=C\N2CCCCC2)sc2ccccc21`: the growth was 5.77% (active). Then `C=CCN1CCCC1=O`, with 96.8%. With `NC(=O)c1cc2c3ccccc3ccn2c1-c1ccccc1`, the growth is 14.5%. Then `Nc1ccc(F)c(Cl)c1F`, with 107%; and `CCN(C(=O)Nc1ccccc1Cl)c1ccccc1`, with 111%. For `S=C(Sc1ccc(Cl)cc1)Sc1ccc(Cl)cc1`, the growth was 49.1%. Take `O=C1C=CC(=O)C2=C1CCCC2`: the growth was 69.1%. In the case of `CCN(Cc1ccc(Cl)c(Cl)c1)c1ccc2nc(N)nc(N)c2c1C`, the growth is -56.8% (active). In the case of `COc1ccc(C)cc1NC(=O)SC(C)C`, the growth is 102% [100 µM].

As for `CC(CCC#N)(CCC#N)C(=O)c1ccccc1`, the growth is 115%. As for `N#C/C(=C\c1ccc(C#N)cc1)C(=O)c1ccccc1`, the growth was 109%. Take `C/C=C/C1OCC(CC)C(CCC)O1` (stereo not given): the growth was 105%. On to `CN(C)CCOC(=O)Nc1ccc(Cc2ccc(NC(=O)OCCN(C)C)cc2)cc1`, for which the growth was 102% [100 µM].

As to `CCOC(=O)N[C@H]1CCc2cc(OC)c(OC)c(OC)c2-c2ccc(SC)c(=O)cc21`, the growth is 31.6%.

Turning to `Cc1ccccc1NC(=O)Oc1ccc(Cl)cc1C(=O)c1ccccc1`, the growth was 96.8%. The value for `CCOC(=O)c1c[nH][nH]c1=O` was 116%; that for `O=C(CCl)Oc1ccc([N+](=O)[O-])cc1` was 112%. Turning to `Cc1cc(Cc2ccccc2)c(O)c(Cc2ccccc2)c1`, the growth is 112%.

As for `O=[N+]([O-])c1ccc(-c2nc(N(CCO)CCO)c3ccccc3n2)o1`, the growth is -32.4% (active). Consider `CCOC(=O)c1cc(C)[nH]c(=O)c1C#N`, for which the growth is 86.8%.

Take `CC(=O)OCC1CCC(COC(C)=O)CC1` (stereo not given): the growth is 94.3%. In the case of `O=C(O)c1ccc(OCc2ccccc2)cc1`, the growth is 110%. As for `Nc1ccc2c(c1)Cc1cc(N)c(N)cc1-2`, the growth is 88.6%. With `Cc1ccc(O)c(N)c1`, the growth was 136%. With `COc1cccc(N=CNc2cccc(OC)c2)c1`, the growth is 99.4%.

With `Cc1c(Cl)cccc1N=C=S`, the growth is 89.1%. For the compound `COc1cc(OC)c2cc(C(=O)c3ccc(C#N)cc3)c(=O)oc2c1`, the growth is 110%. In the case of `CCCCCCCCCCCCCCCCCCSC(=N)N`, the growth was 88.3%. Take `NNc1ncnc2nc[nH]c12`: the growth was 69.7%. As to `Nc1ncnc(Nc2ccc(C(F)(F)F)cc2)n1`, the growth was 99.7%.

Regarding `CN(C(=S)S(=O)(=O)C12CC3CC(CC(C3)C1)C2)c1ccccc1`, the growth is 104%. On to `Cc1ccc2[nH]c3ccccc3c2c1`, for which the growth was 108%. As for `COC1OC(CO)C(OC)C(O)C1O` (stereo not given), the growth is 103%.

In the case of `Cc1ccc2nc(N)nnc2c1`, the growth is 113%. Take `CCOC(=O)c1ccc(C(C)(C)C)cc1`: the growth was 114%. The value for `Cc1ccc(C2CCCCC2)cc1Br` was 98.9%.
